# Data from PubChem BioAssay (NCATS).
# Values joined by “and” are separate entries in the source; they are usually repeats but may differ in a detail not shown here. Equal entries are not always repeated. Inconclusive results are not listed. Some structures have more than one record in an assay (separate samples or runs), and their calls can disagree. Active and inactive are the calls of the source. Unless noted, calls follow the shape of the dose curve; as a rule, active = well fitted curve in the direction sought with a large enough effect; inconclusive = small, poorly fitted or top-dose-only effect, or another doubt; inactive = no such curve, though single readings can be large; an effect the other way counts as inactive or inconclusive.
# Columns and labels:
# [1] = Validation of Assay for Modulators of Lamin A Splicing (AID 1459; active = well fitted curve in the direction sought with a large enough effect in the signal ratio; the % refers to the signal ratio;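 also: cells exposed to compound for two days before reading; ratio rise marks activators and ratio drop marks inhibitors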)
# How it was run: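 Dual-reporter HeLa S3 line (lamin A-EGFP minigene, DsRed2) treated with compounds 48 hrs, 0.5% DMSO final. Endpoint: EGFP/DsRed2 total intensity ratio from laser-scanning microplate cytometry.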
# [2] = biological target: Alpha-galactosidase A (Homo sapiens) (UniProt P06280); test: Counterscreen for Glucocerebrosidase Inhibitors: qHTS Assay for Human alpha-Galactosidase at pH 4.5 (AID 992)
# How it was run: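 Each compound is preincubated briefly with 2 nM enzyme before substrate addition (80 uM); plates then sit 20 min at ambient temperature, are quenched with 1M NaOH/1M glycine, and read fluorometrically.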
# [3] = biological target: alpha-glucosidase (Oryza sativa, rice) (UniProt Q653V4); test: Counterscreen for Glucocerebrosidase Inhibitors: qHTS Assay for Rice alpha-Glucosidase at pH 5.0 (AID 997)
# How it was run: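 Endpoint fluorogenic assay at pH 5.0: compounds (0.7 nM to 77 uM) titrated against 4 nM rice enzyme and 400 uM 4-MU-alpha-glucoside for 20 min at room temperature; NaOH/glycine stop, read ex 365/em 440 nm, Hill-fitted AC50.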
# [4] = biological target: Alpha-galactosidase (Coffea arabica) (UniProt Q42656); test: Counterscreen for Glucocerebrosidase Inhibitors: qHTS Assay for Coffee Bean alpha-Galactosidase at pH 5.9 (AID 998)
# How it was run: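 Fluorogenic 4-MU substrate hydrolysis, 80 uM substrate and 2 nM coffee bean alpha-galactosidase, pH 5.9 citrate buffer, 20 min at room temperature, then NaOH/glycine stop. Titration 0.7 nM–77 uM, normalized to no-enzyme and enzyme controls, AC50 via Hill equation.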
# [5] = Cell Viability - LYMP2-023 (AID 975); also: potency is read from the fitted curve at half-maximal effect; nearly all actives have a fitted effect of over 55% in size
# How it was run: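 In this qHTS, ATP-based luciferase luminescence (CellTiter-Glo) is quantified in human lymphoblastoid cells after 24 hr compound treatment at 37 C; tetraoctylammonium bromide serves as positive control. Concentration-response curves are Hill-fitted to give AC50.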
# [6] = Cell Viability - LYMP2-025 (AID 976); also: potency is read from the fitted curve at half-maximal effect
# How it was run: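 Luminescent ATP readout after 24 hr treatment of a human lymphoblastoid line (LYMP2-025, 2500 cells/well, 37 C). Reagent developed 30 min at room temperature; AC50 fitted with the Hill equation.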
# [7] = Cell Viability - LYMP2-002 (AID 977);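 also: potency is read from the fitted curve at half-maximal effect; compound exposure lasted 24 h at 37 °C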
# How it was run: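 Human lymphoblastoid cells (2500/well) in complete medium were preincubated 5 hr at 37 C, then exposed to compounds for 24 hr at 37 C. Intracellular ATP was read by CellTiter-Glo luminescence; AC50 came from Hill-equation concentration-response fits.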
# [8] = Cell Viability - LYMP2-006 (AID 978); also: potency is read from the fitted curve at half-maximal effect; nearly all actives have a fitted effect of over 60% in size
# How it was run: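 In this cytotoxicity screen, the human lymphoblastoid line grew in complete medium with test compounds for 24 hr at 37 C. Cellular ATP served as the viability signal.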
# [9] = Cell Viability - LYMP2-007 (AID 979);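 also: potency is read from the fitted curve at half-maximal effect; cells exposed to compound for 24 h before reading; nearly all actives have a fitted effect of over 60% in size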
# How it was run: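 Measured via luciferase-based ATP quantitation: lymphoblastoid cells, 24 hr compound exposure at 37 C, AC50 from Hill fits.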
# [10] = Cell Viability - LYMP2-008 (AID 980); also: potency is read from the fitted curve at half-maximal effect; nearly all actives have a fitted effect of over 60% in size
# How it was run: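 Measured: ATP-dependent luminescence, proportional to viable cell number, in human lymphoblastoid cells treated 24 hr with compound in complete culture medium. Values are AC50s from Hill-equation modelling of qHTS titrations.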
# [11] = Cell Viability - LYMP2-012 (AID 982);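 also: cellular ATP by luciferase luminescence where a drop means cytotoxicity; potency is read from the fitted curve at half-maximal effect; cells exposed to compound for one day before reading; nearly all actives have a fitted effect of over 55% in size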
# [12] = Cell Viability - LYMP2-014 (AID 983); also: potency is read from the fitted curve at half-maximal effect; nearly all actives have a fitted effect of over 50% in size
# How it was run: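 Quantitative HTS in lymphoblastoid cells: 24 hr compound exposure, then CellTiter-Glo ATP luminescence. Positive control was tetraoctylammonium bromide, 6.4pM to 92 uM.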
# [13] = Cell Viability - LYMP2-016 (AID 984); also: potency is read from the fitted curve at half-maximal effect; nearly all actives have a fitted effect of over 55% in size
# How it was run: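 Concentration-dependent ATP depletion measured in LYMP2-016 lymphoblastoid cells, 24 h, 37 C; luciferase-based luminescent detection; Hill-equation AC50.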
# [14] = Cell Viability - LYMP2-018 (AID 985); also: potency is read from the fitted curve at half-maximal effect; nearly all actives have a fitted effect of over 50% in size
# How it was run: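 In this qHTS viability assay, cells are treated for 24 hr and cellular ATP is quantified by luciferase-based luminescence, with tetraoctylammonium bromide as positive control.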
# [15] = Cell Viability - LYMP2-020 (AID 986); also: potency is read from the fitted curve at half-maximal effect; nearly all actives have a fitted effect of over 55% in size
# How it was run: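 Cells at 2500 per well receive a 24 hr compound exposure at 37 C. Viability is measured as ATP-dependent luciferase luminescence, with AC50 modeled from qHTS concentration-response curves.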
# [16] = Cell Viability - LYMP2-022 (AID 987)
# How it was run: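 In this qHTS cytotoxicity screen, compound titrations were incubated 24 hr at 37 C with human lymphoblastoid cells in complete medium. Luciferase-based ATP luminescence provided the viability signal.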
# [17] = Cell Viability - LYMP2-024 (AID 988); also: potency is read from the fitted curve at half-maximal effect; nearly all actives have a fitted effect of over 60% in size
# How it was run: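 Cells at 2500 per well received compound for 24 hr after a 5 hr settling period. Viability was scored by CellTiter-Glo luminescence, with AC50 from Hill fits.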
# [18] = Cell Viability - LYMP1-002 - Assay at 24 hr (AID 993); also: potency is read from the fitted curve at half-maximal effect
# How it was run: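 Viability was judged from intracellular ATP using a luciferase read-out, following a 24-hour compound incubation at 37 C of lymphoblastoid cells seeded at 2500 per well. Concentration-response data were fitted to the Hill equation for AC50.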
# [19] = Cell Viability - LYMP1-002 - Assay at 40 hr (AID 994); also: nearly all actives have a fitted effect of over 60% in size; also: potency is read from the fitted curve at half-maximal effect
# How it was run: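 Concentration-dependent ATP loss after 40 hr treatment at 37 C defined toxicity; AC50 values were obtained by fitting the standard Hill equation.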
# [20] = Cell Viability - LYMP2-026 (AID 989); also: potency is read from the fitted curve at half-maximal effect; nearly all actives have a fitted effect of over 50% in size
# How it was run: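 Acute toxicity screen in complete culture medium, with 24 hr compound exposure at 37 C. Viability read as cellular ATP via luciferase reaction, with tetraoctylammonium bromide (6.4pM to 92 uM) as positive control.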
# Sequence of Alpha-galactosidase (Coffea arabica) (Q42656 whole entry, looked up): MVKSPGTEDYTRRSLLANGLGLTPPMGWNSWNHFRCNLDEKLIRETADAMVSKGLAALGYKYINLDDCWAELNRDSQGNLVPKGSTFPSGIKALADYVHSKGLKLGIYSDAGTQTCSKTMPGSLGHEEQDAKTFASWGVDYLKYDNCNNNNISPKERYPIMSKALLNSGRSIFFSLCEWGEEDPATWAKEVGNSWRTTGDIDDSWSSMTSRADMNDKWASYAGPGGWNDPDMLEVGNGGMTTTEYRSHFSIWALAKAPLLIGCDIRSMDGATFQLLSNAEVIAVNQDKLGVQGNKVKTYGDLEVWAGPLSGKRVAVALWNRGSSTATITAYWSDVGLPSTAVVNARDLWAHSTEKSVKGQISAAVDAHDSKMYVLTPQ
# Sequence of Alpha-galactosidase A (Homo sapiens) (P06280 whole entry, looked up): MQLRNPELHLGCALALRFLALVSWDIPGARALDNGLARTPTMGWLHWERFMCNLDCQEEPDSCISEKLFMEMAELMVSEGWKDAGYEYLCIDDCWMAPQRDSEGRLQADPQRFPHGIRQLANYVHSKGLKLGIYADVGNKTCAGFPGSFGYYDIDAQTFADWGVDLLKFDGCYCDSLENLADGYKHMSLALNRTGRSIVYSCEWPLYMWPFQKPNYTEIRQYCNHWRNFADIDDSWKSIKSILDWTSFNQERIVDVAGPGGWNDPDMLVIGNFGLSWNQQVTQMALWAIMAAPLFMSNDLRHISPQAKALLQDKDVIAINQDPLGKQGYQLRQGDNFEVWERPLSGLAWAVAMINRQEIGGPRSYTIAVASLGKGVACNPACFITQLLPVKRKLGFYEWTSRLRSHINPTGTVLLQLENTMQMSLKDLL
smiles,measurement,setting,value
CC(N)C(=O)OC(C)(C)Cc1ccc(Cl)cc1 (stereo unspecified),outcome,[1],inactive
c1ccc2nc(N3CCNCC3)ccc2c1,outcome,[2],inactive
same,outcome,[3],inactive
Clc1ccccc1C(c1ccccc1)(c1ccccc1)n1ccnc1,outcome,[4],inactive
O=C1CC2(CCCC2)CC(=O)N1CCCCN1CCN(c2ncccn2)CC1,outcome,[4],inactive
CN(C)C(=S)SSC(=S)N(C)C,Potency,[5],316 nM (active)
same,Potency,[6],251 nM (active)
same,Potency,[7],316 nM (active)
same,Potency,[8],251 nM (active)
same,Potency,[9],316 nM (active)
same,Potency,[10],251 nM (active)
same,Potency,[11],199 nM (active)
same,Potency,[12],199 nM (active)
same,Potency,[13],316 nM (active)
same,Potency,[14],199 nM (active)
same,Potency,[15],398 nM (active)
same,Potency,[16],158 nM (active)
same,Potency,[17],251 nM (active)
same,Potency,[18],316 nM (active)
same,Potency,[19],3.98 µM (active)
Oc1ccc(Cl)cc1Cc1cc(Cl)ccc1O,Potency,[15],39800 nM (active)
CC[n+]1c(-c2ccccc2)c2cc(N)ccc2c2ccc(N)cc21,Potency,[5],15800 nM (active)
same,Potency,[6],15800 nM (active)
same,Potency,[7],15800 nM (active)
same,Potency,[8],10000 nM (active)
same,Potency,[9],12600 nM (active)
same,Potency,[10],10000 nM (active)
same,Potency,[11],7940 nM (active)
same,Potency,[12],10000 nM (active)
same,Potency,[13],15800 nM (active)
same,Potency,[14],10000 nM (active)
same,Potency,[15],15800 nM (active)
same,Potency,[16],7940 nM (active)
same,Potency,[17],12600 nM (active)
same,Potency,[20],15800 nM (active)
same,Potency,[18],31600 nM (active)
same,Potency,[19],31.6 µM (active)
C[C@@H]1C[C@@H]([C@H](O)CC2CC(=O)NC(=O)C2)C(=O)[C@@H](C)C1,Potency,[8],2510 nM (active)
same,Potency,[11],631 nM (active) and 794 nM (active)
same,Potency,[14],1000 nM (active)
same,Potency,[15],794 nM (active)
same,Potency,[16],794 nM (active) and 1 µM (active)
same,Potency,[17],794 nM (active)
same,Potency,[20],1000 nM (active)
same,Potency,[18],inactive
same,Potency,[19],1.26 µM (active) and inactive
